Measurements from PubChem BioAssay AID1159580 (chemical genetic matrix, 2015).
Out of some 5,500 compounds screened, about 2,000 (36%) were called active. Roughly 18% stayed inconclusive and do not appear here. Rule as the data show it: active = normalized growth mostly below about 0.91 (no sharp cut-off); inconclusive = no clear call, values can overlap the other calls; inactive = mostly above about 0.92. This is one part of the list.

Experiment: chemical genetic growth profiling, strain panel (AID 1159580);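 also: tested at 20 µM; growth read once vehicle control cultures reached saturation at 30 °C; 1 = growth at the plate median or of vehicle wells; lower values mean less growth of the strain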
Conditions: S. cerevisiae deletion strains, growth OD

Measured: normalized growth

CC(=O)O[C@H]1C[C@@H]2CC[C@@H]3[C@H](CC[C@@]4(C)[C@H]3C[C@H]([N+]3(C)CCCCC3)[C@@H]4OC(C)=O)[C@@]2(C)C[C@@H]1[N+]1(C)CCCCC1
inactive: locus YAL040C, strain CLN3, active compounds read low 0.985 | locus YCL061C, strain MRC1 (second series), active compounds read low 0.988 | locus YDR150W, strain NUM1, active compounds read low 0.998 | locus YDR363W, strain ESC2, active compounds read low 0.989 | locus YER002W, strain NOP16, active compounds read low 1 | locus YGR078C, strain PAC10, active compounds read low 0.996 | locus YNL128W, strain TEP1, active compounds read low 1 | locus YNL175C, strain NOP13, active compounds read low 1.03 | locus YNL197C, strain WHI3, active compounds read low 0.998 | locus YNL224C, strain SQS1, active compounds read low 0.984 | locus YNL322C, strain KRE1, active compounds read low 1.01 | locus YOR083W, strain WHI5 (second series), active compounds read low 0.959 | locus YPL055C, strain LGE1, active compounds read low 0.98 | locus YPL241C, strain CIN2, active compounds read low 0.987
